# Results: the antibiotic and cytotoxicity screens of Wong et al. (2023)
# Among all 39,000 compounds or so, about 3,300 (8.5%) were called active. What follows is part of a selection rich in actives, with near analogues and random picks from the rest.
# Tested on: HepG2
# Experiment: cytotoxicity call (relative viability < 0.9)
# Settings: 10 µM
row,Compound,cytotoxicity call
1,COc1ccc(S(=O)(=O)Nc2ccc3c(c2)C(=O)N([C@H](C)CO)C[C@H](C)[C@H](CN(C)S(=O)(=O)c2ccc(F)cc2)O3)cc1,inactive
2,CO[C@@H](C(=O)N(C)C[C@@H]1OCc2ccccc2-c2c(n(C)c3ccccc23)C(=O)N([C@H](C)CO)C[C@@H]1C)c1ccccc1,inactive
3,NCC[C@@H]1CC[C@@H](NC(=O)C2CC2)[C@H](CO)O1,inactive
4,COc1ccc(S(=O)(=O)N(C)C[C@H]2OCCCC[C@H](C)Oc3ccc(NC(=O)C4CCCCC4)cc3C(=O)N([C@@H](C)CO)C[C@H]2C)cc1,inactive
5,C[C@H]1CN([C@@H](C)CO)C(=O)c2cc(NC(=O)Nc3ccc(C(F)(F)F)cc3)ccc2O[C@H]1CN(C)C(=O)NC1CCCCC1,inactive
6,C[C@@H]1CN([C@H](C)CO)C(=O)c2cccc(NC(=O)Nc3ccc(C(F)(F)F)cc3)c2O[C@@H]1CN(C)Cc1ccc(C(=O)Nc2ccccc2N)cc1,inactive
7,CO[C@@H]1CN(C)C(=O)c2ccc(NC(=O)c3ccc(F)cc3)cc2OC[C@H](C)N(C(=O)CN(C)C)C[C@@H]1C,inactive
8,C[C@@H]1CCCCO[C@H](CN(C)CC2CCCCC2)[C@@H](C)CN([C@H](C)CO)C(=O)c2cc(NS(=O)(=O)c3cccs3)ccc2O1,inactive
9,C[C@@H]1CCCCO[C@@H](CN(C)C(=O)NC2CCCCC2)[C@@H](C)CN([C@@H](C)CO)C(=O)c2cc(NC(=O)Nc3ccc(F)cc3)ccc2O1,inactive
10,C[C@@H]1CN([C@H](C)CO)C(=O)Cc2cc(NC(=O)Nc3cccc4ccccc34)ccc2O[C@H]1CN(C)C(=O)Nc1cccc2ccccc12,inactive
11,CCCCCCC#C[Si](O[C@H](c1ccccc1)c1cn(Cc2cccc(Cl)c2)nn1)(C(C)C)C(C)C,inactive
12,C[C@@H]1CN([C@@H](C)CO)C(=O)CCCn2nncc2CO[C@H]1CN(C)C(=O)Nc1ccccc1C(F)(F)F,inactive
13,C[C@@H]1CCCCO[C@H](CN(C)Cc2ccc(Cl)c(Cl)c2)[C@@H](C)CN([C@H](C)CO)C(=O)c2cc(NS(C)(=O)=O)ccc2O1,inactive
14,C[C@H]1CN([C@@H](C)CO)S(=O)(=O)c2ccc(C#CC(C)(C)O)cc2O[C@H]1CN(C)Cc1ccccc1,inactive
15,Cc1ccc(S(=O)(=O)N(C)C[C@@H]2Oc3ccc(NS(C)(=O)=O)cc3C(=O)N([C@@H](C)CO)C[C@H]2C)cc1,inactive
16,CCCNC(=O)N[C@H]1C=C[C@@H](CC(=O)N2CCN(C)CC2)O[C@@H]1CO,inactive
17,Cc1ccc(S(=O)(=O)N(C)C[C@H]2Oc3c(NS(=O)(=O)c4cn(C)cn4)cccc3C(=O)N([C@H](C)CO)C[C@H]2C)cc1,inactive
18,C[C@@H]1CN([C@H](C)CO)C(=O)c2cc(NS(=O)(=O)c3ccccc3)ccc2O[C@@H](C)CCCCO[C@@H]1CN(C)S(C)(=O)=O,inactive
19,C[C@H](CO)N1C[C@H](C)[C@H](CN(C)Cc2ccc(C(F)(F)F)cc2)OCCCC[C@H](C)Oc2ccc(NC(=O)Nc3ccccc3)cc2C1=O,active
20,CC(=O)Nc1cc2c(cc1N)OCCO2,inactive
21,COc1ccc(NC(=O)Nc2cccc3c2O[C@H](CN(C)C(=O)Nc2cccc4ccccc24)[C@@H](C)CN([C@@H](C)CO)C3=O)cc1,inactive
22,Cc1ccc(S(=O)(=O)N(C)C[C@@H]2OCCCC[C@H](C)Oc3ccc(NC(=O)Cc4ccccc4)cc3C(=O)N([C@H](C)CO)C[C@H]2C)cc1,inactive

row,Compound,cytotoxicity call
1,COc1ccc(CN(C)C[C@H]2Oc3ccc(NS(C)(=O)=O)cc3CC(=O)N([C@H](C)CO)C[C@@H]2C)cc1,inactive
2,Cc1ccc(S(=O)(=O)N(C)C[C@@H]2Oc3ccc(N(C)C)cc3CC(=O)N([C@@H](C)CO)C[C@H]2C)cc1,inactive
3,C[C@@H]1CCCCO[C@@H](CN(C)Cc2ccc(C(=O)O)cc2)[C@H](C)CN([C@H](C)CO)C(=O)c2cc(NC(=O)CCC(F)(F)F)ccc2O1,active
4,C[C@@H]1CN([C@H](C)CO)C(=O)CCCn2nncc2CO[C@H]1CN(C)C(=O)Nc1ccccc1C(F)(F)F,active
5,Cc1ccc(S(=O)(=O)Nc2ccc3c(c2)C(=O)N([C@@H](C)CO)C[C@H](C)[C@H](CN(C)Cc2ccc(Cl)c(Cl)c2)O3)cc1,inactive
6,COc1ccc(CN(C)C[C@H]2OCCCC[C@@H](C)Oc3ccc(NS(=O)(=O)c4ccc(Cl)cc4)cc3C(=O)N([C@@H](C)CO)C[C@H]2C)cc1,active
7,C[C@H](CO)N1C[C@H](C)[C@@H](CN(C)Cc2ccc(C(=O)Nc3ccccc3N)cc2)Oc2c(NC(=O)Nc3ccc4c(c3)OCO4)cccc2C1=O,inactive
8,Cc1sc(N)nc1-c1ccccc1,inactive
9,COc1ccc(NC(=O)Nc2ccc3c(c2)C(=O)N([C@H](C)CO)C[C@H](C)[C@@H](CN(C)Cc2ccc(Cl)c(Cl)c2)O3)cc1,inactive
10,COc1ccc(NC(=O)Nc2ccc3c(c2)CC(=O)N([C@@H](C)CO)C[C@H](C)[C@H](CN(C)Cc2ccc(Cl)c(Cl)c2)O3)cc1,active
11,C[C@@H]1CN([C@@H](C)CO)S(=O)(=O)c2ccc(C#C[C@@H](C)O)cc2O[C@H]1CN(C)C(=O)CN(C)C,inactive
12,C[C@@H]1CN([C@H](C)CO)C(=O)c2cccc(NC(=O)CCCCCC(=O)Nc3ccccc3N)c2O[C@H]1CN(C)Cc1ccc(-c2ccccc2)cc1,inactive
13,C[C@@H]1CCCCO[C@H](CN(C)S(C)(=O)=O)[C@@H](C)CN([C@H](C)CO)C(=O)c2cc(NS(=O)(=O)c3ccccc3)ccc2O1,inactive
14,C[C@@H]1CN([C@@H](C)CO)S(=O)(=O)c2ccc(C#Cc3ccncc3)cc2O[C@@H]1CN(C)C(=O)C1CCC1,inactive
15,Cc1noc(C)c1NC(=O)Nc1ccc2c(c1)C(=O)N([C@H](C)CO)C[C@H](C)[C@@H](CN(C)Cc1ccc(Cl)c(Cl)c1)OCCCC[C@H](C)O2,inactive
16,O=C(C[C@@H]1CC=CCC[C@@H](Cc2ccc(F)cc2)C(=O)OC[C@@H](Cc2c[nH]c3ccccc23)NC1=O)N[C@H](CO)Cc1ccccc1,active
17,Cc1ccc(S(=O)(=O)Nc2ccc3c(c2)C(=O)N([C@H](C)CO)C[C@H](C)[C@@H](CN(C)Cc2ccc(C(F)(F)F)cc2)O3)cc1,inactive
18,C[C@H]1CN([C@@H](C)CO)C(=O)Cc2cc(NC(=O)NC3CCCCC3)ccc2O[C@@H]1CN(C)Cc1ccc(C(=O)Nc2ccccc2N)cc1,inactive
19,C[C@@H]1CN([C@@H](C)CO)C(=O)c2cc(NS(=O)(=O)c3ccccc3)ccc2O[C@@H](C)CCCCO[C@@H]1CN(C)S(=O)(=O)c1ccc(Cl)cc1,inactive
20,COc1ccc(CN(C)C[C@H]2Oc3ccc(NC(=O)Nc4ccc(C(F)(F)F)cc4)cc3C(=O)N([C@H](C)CO)C[C@H]2C)cc1,active
21,C[C@@H]1CN([C@@H](C)CO)C(=O)c2cccc(NC(=O)c3ccncc3)c2O[C@@H]1CN(C)Cc1ccc2c(c1)OCO2,inactive
22,C[C@@H]1CCCCO[C@@H](CN(C)CC2CCCCC2)[C@@H](C)CN([C@@H](C)CO)C(=O)c2cc(NC(=O)NC3CCCCC3)ccc2O1,inactive

row,Compound,cytotoxicity call
1,C[C@]12C(=O)N(CCCCCO)[C@@H]3C(=O)N(c4ccc(Cl)cc4)CC=C[C@]31O[C@@H]1/C=C\CCCOC(=O)[C@H]12,inactive
2,C[C@H](CO)N1C[C@H](C)[C@@H](CN(C)Cc2ccc(Oc3ccccc3)cc2)Oc2ccc(NS(=O)(=O)c3ccc(Cl)cc3)cc2CC1=O,inactive
3,C[C@@H]1CN([C@@H](C)CO)C(=O)Cc2cc(NC(=O)Cc3ccccc3)ccc2O[C@@H]1CN(C)S(=O)(=O)c1ccc(F)cc1,inactive
4,C[C@H]1CN([C@@H](C)CO)C(=O)c2cc(NC(=O)Nc3cccc4ccccc34)ccc2O[C@H]1CN(C)C(=O)Nc1ccc(F)cc1,inactive
5,C[C@@H]1CN([C@H](C)CO)C(=O)c2ccccc2-c2ccccc2CO[C@H]1CN(C)C(=O)c1cc(Cl)cc(Cl)c1,inactive
6,C[C@H]1CN([C@@H](C)CO)C(=O)c2cccc(NC(=O)Nc3ccc(C(F)(F)F)cc3)c2O[C@@H]1CN(C)C(=O)Nc1cccc2ccccc12,active
7,COCC(=O)Nc1ccc2c(c1)C(=O)N(C)C[C@@H](OC)[C@@H](C)CN(Cc1ccccc1OC)[C@H](C)CO2,inactive
8,C[C@H]1CN([C@@H](C)CO)C(=O)c2cc(NS(=O)(=O)c3ccc(Cl)cc3)ccc2O[C@H]1CN(C)Cc1ccc(Oc2ccccc2)cc1,inactive
9,Cc1ccc(S(=O)(=O)N(C)C[C@H]2Oc3ccc(NS(C)(=O)=O)cc3CC(=O)N([C@H](C)CO)C[C@H]2C)cc1,inactive
10,O=C1N[C@H]2[C@@H]1[C@@H]1C=C[C@H]2C1,inactive
11,Cc1noc(C)c1S(=O)(=O)N(C)C[C@H]1Oc2ccc(NS(C)(=O)=O)cc2C(=O)N([C@@H](C)CO)C[C@H]1C,inactive
12,CC(=O)Nc1nnc(S(N)(=O)=O)s1,inactive
13,Cn1cnc(S(=O)(=O)N[C@H]2CC[C@H](CC(=O)NCC3CC3)O[C@@H]2CO)c1,inactive
14,COc1ccc(S(=O)(=O)N(C)C[C@H]2Oc3ccc(NC(=O)C4CC4)cc3CC(=O)N([C@@H](C)CO)C[C@@H]2C)cc1,inactive
15,COc1ccc2c3c([nH]c2c1)[C@@H](CO)N(C[C@]13CCN(CC1)Cc1cc(on1)-c1ccccc1)C(=O)Nc1ccc(cc1)F,inactive
16,C[C@@H]1CCCCO[C@H](CN(C)C(=O)Nc2cccc3ccccc23)[C@H](C)CN([C@H](C)CO)C(=O)c2cc(NS(=O)(=O)c3ccccc3)ccc2O1,active
17,C[C@@H]1CN([C@H](C)CO)C(=O)c2cccc(NS(=O)(=O)c3ccc(Cl)cc3)c2O[C@H]1CN(C)Cc1ccc(-c2ccccc2)cc1,inactive
18,Cc1ccc(S(=O)(=O)N(C)C[C@@H]2Oc3ncc(C#CCC(C)C)cc3C(=O)N([C@@H](C)CO)C[C@H]2C)cc1,active
19,C[C@@H]1CN([C@H](C)CO)C(=O)c2cc(NC(=O)Nc3ccc4c(c3)OCO4)ccc2O[C@@H](C)CCCCO[C@H]1CN(C)Cc1ccc(Cl)c(Cl)c1,active
20,COc1ccc(NC(=O)Nc2ccc3c(c2)C(=O)N([C@H](C)CO)C[C@@H](C)[C@@H](CN(C)Cc2ccc(-c4ccccc4)cc2)O3)cc1,active
21,C[C@@H]1CCCCO[C@@H](CN(C)C(=O)Nc2cccc3ccccc23)[C@H](C)CN([C@@H](C)CO)C(=O)c2cc(NC(=O)Cc3ccccc3)ccc2O1,inactive
22,NNC(=O)CCCCC(=O)NO,active
